Laboratory results from PubChem BioAssay (NCI).
Compounds without any hit were thinned out: in the full panel of roughly 83,000, 20% have a hit.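 The test compound was applied at a single concentration to cells in 96-well plates for 48 hours, and percent growth was recorded.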 Active and inactive are the calls of the source. How the source made its calls: active means growth percent below 10; inactive means the rest.

Columns and labels:
Assay in all cases: NCI-60 one-dose screen, 48 h (100 = growth as untreated, 0 = no growth, -100 = all killed)
Details in all cases: 10 µM unless noted
HCT-15 colon = tested on: HCT-15 colon
HT29 colon = tested on: HT29 colon
SNB-75 CNS = tested on: SNB-75 CNS
SNB-19 CNS = tested on: SNB-19 CNS
U251 CNS = tested on: U251 CNS
PC-3 prostate = tested on: PC-3 prostate
SK-MEL-5 melanoma = tested on: SK-MEL-5 melanoma
UACC-62 melanoma = tested on: UACC-62 melanoma
LOX IMVI melanoma = tested on: LOX IMVI melanoma
SK-MEL-28 melanoma = tested on: SK-MEL-28 melanoma

Measured: growth

C#Cc1cccc(NC(=O)c2cccc(NC(=O)CCl)c2)c1
active: HCT-15 colon -63.4% [8.25 µM] | HT29 colon -7.83% [8.25 µM] | SNB-75 CNS -21.9% [8.25 µM] | U251 CNS -93.7% [8.25 µM] | PC-3 prostate -70.8% [8.25 µM] | SK-MEL-5 melanoma -93.8% [8.25 µM] | UACC-62 melanoma -33.7% [8.25 µM] | LOX IMVI melanoma -89% [8.25 µM]
inactive: SNB-19 CNS 11.5% [8.25 µM] | SK-MEL-28 melanoma 37.4% [8.25 µM]

O=C(Nc1ncc(Cc2cc(Cl)ccc2Cl)s1)c1cccs1
inactive: HCT-15 colon 23.5% | HT29 colon 24.3% | SNB-75 CNS 72.5% | SNB-19 CNS 72.9% | U251 CNS 51.8% | PC-3 prostate 53.4% | SK-MEL-5 melanoma 42.9% | UACC-62 melanoma 36.7% | LOX IMVI melanoma 43.3% | SK-MEL-28 melanoma 63.7%

Oc1ccc(C(c2ccc(O)cc2)c2ccc(Br)cn2)cc1
inactive: HCT-15 colon 15.6% | HT29 colon 70.5% | SNB-19 CNS 66.9% | U251 CNS 86.9% | SK-MEL-5 melanoma 85.5% | UACC-62 melanoma 38.9% | SK-MEL-28 melanoma 109%
active: SNB-75 CNS -10.3% | PC-3 prostate -17.1% | LOX IMVI melanoma -12.2%

CC(C)(C)c1cc(C=O)cc(C(C)(C)C)c1O
inactive: HCT-15 colon 102% | HT29 colon 102% | SNB-75 CNS 83.6% | SNB-19 CNS 101% | U251 CNS 96.3% | PC-3 prostate 87.6% | SK-MEL-5 melanoma 92% | UACC-62 melanoma 85.4% | LOX IMVI melanoma 98.4% | SK-MEL-28 melanoma 111%

CCCCOc1ccc(/C=N/Nc2cc(C)nc3ccc(Br)cc23)cc1
active: HCT-15 colon -66% | HT29 colon -19.4% | U251 CNS -53.5% | LOX IMVI melanoma -96.9%
inactive: SNB-75 CNS 107% | SNB-19 CNS 50.7% | PC-3 prostate 53.3% | SK-MEL-5 melanoma 84.3% | UACC-62 melanoma 87.3% | SK-MEL-28 melanoma 59.5%

O=C(/C=C(/C=C/c1csc2ccccc12)OB(F)F)/C=C/c1csc2ccccc12
inactive: HCT-15 colon 11.4% | HT29 colon 15.7% | SNB-75 CNS 16.5% | SNB-19 CNS 48.2% | U251 CNS 17.1% | PC-3 prostate 20.3% | SK-MEL-5 melanoma 31.5%
active: UACC-62 melanoma 6.2% | LOX IMVI melanoma -3.05% | SK-MEL-28 melanoma 4.8%

O=C1Nc2cc(-c3ccc(NC(=O)c4ccccc4)cc3)ccc2/C1=C/c1ccc[nH]1
inactive: HCT-15 colon 87.9% | HT29 colon 109% | SNB-75 CNS 99% | SNB-19 CNS 98.8% | U251 CNS 90.2% | PC-3 prostate 101% | SK-MEL-5 melanoma 103% | UACC-62 melanoma 98.4% | LOX IMVI melanoma 96.2% | SK-MEL-28 melanoma 119%

CCNC(=O)Oc1ccc(/C(=C(\C)c2ccccc2)c2ccc(OCCCN(C)C)cc2)cc1
inactive: HCT-15 colon 52.1% | SNB-75 CNS 90.9% | SNB-19 CNS 88.3% | U251 CNS 66.3% | PC-3 prostate 73.3% | SK-MEL-5 melanoma 80.9% | UACC-62 melanoma 76.1% | LOX IMVI melanoma 67.1% | SK-MEL-28 melanoma 58%
active: HT29 colon 9.13%

O=S(=O)(Nc1ccc(-n2cnc3cc(-c4ccc(O)cc4)ccc32)cc1)c1ccccc1
inactive: HCT-15 colon 87.2% | HT29 colon 95.3% | SNB-75 CNS 88.1% | SNB-19 CNS 90.1% | U251 CNS 65.2% | PC-3 prostate 90.7% | SK-MEL-5 melanoma 66.8% | UACC-62 melanoma 82.3% | LOX IMVI melanoma 81% | SK-MEL-28 melanoma 104%

O=C(Cn1c[n+](CC(=O)c2ccc(-c3ccccc3)cc2)c2ccccc21)Nc1cccc2cccnc12
inactive: HCT-15 colon 95.9% | U251 CNS 20.6% | PC-3 prostate 12.9% | SK-MEL-28 melanoma 21.2%
active: HT29 colon 7.47% | SNB-75 CNS -6.7% | SNB-19 CNS 7.73% | SK-MEL-5 melanoma -35.1% | UACC-62 melanoma -32.3% | LOX IMVI melanoma -45.5%

C=CCn1c(-c2ccc(-c3nc4ccc(C)cc4[nH]3)cc2)n[nH]c1=S
inactive: HCT-15 colon 99.2% | HT29 colon 105% | SNB-75 CNS 104% | SNB-19 CNS 102% | U251 CNS 101% | PC-3 prostate 101% | SK-MEL-5 melanoma 89.5% | UACC-62 melanoma 95.8% | LOX IMVI melanoma 98.3% | SK-MEL-28 melanoma 100%

N=C(N)c1ccc(OCCCCCCCCCCOc2ccc(C(=N)N)cc2)cc1
inactive: HCT-15 colon 37.3%
active: HT29 colon -90.8% | SNB-75 CNS -76.9% | SNB-19 CNS -91.9% | U251 CNS -85.5% | PC-3 prostate -91.3% | SK-MEL-5 melanoma -96.1% | UACC-62 melanoma -97.2% | LOX IMVI melanoma -97.3% | SK-MEL-28 melanoma -93.9%

COc1ccc(C(=O)c2cc(C)c(OC)c(C)c2)c(OC)c1N(C(=O)CCl)C(=O)CCl
inactive: SNB-75 CNS 45.2% | SNB-19 CNS 11.9% | U251 CNS 16.1% | PC-3 prostate 13.1% | UACC-62 melanoma 24.5% | LOX IMVI melanoma 14.1% | SK-MEL-28 melanoma 54%
active: HCT-15 colon 4.71% | HT29 colon 3.24% | SK-MEL-5 melanoma -9.39%

S=c1cc(S)c2cc(Br)ccc2[nH]1
inactive: HCT-15 colon 99.8% | HT29 colon 96.9% | SNB-75 CNS 105% | SNB-19 CNS 94.1% | U251 CNS 98.3% | PC-3 prostate 78.8% | SK-MEL-5 melanoma 89% | UACC-62 melanoma 83.4% | LOX IMVI melanoma 95.9% | SK-MEL-28 melanoma 98%

Cc1cccc(NC(=O)Nc2ccc(-n3cnc4cc(-c5ccc(O)cc5)ccc43)cc2)c1
inactive: HCT-15 colon 18.8% | HT29 colon 28.4% | SNB-75 CNS 69.2% | SNB-19 CNS 28% | U251 CNS 26.5% | PC-3 prostate 31.2% | SK-MEL-5 melanoma 14.4% | UACC-62 melanoma 27.3% | LOX IMVI melanoma 30.6% | SK-MEL-28 melanoma 44%

CCN1C(=O)N(CC)C2Nn3c(s/c(=C\c4ccc(OC)cc4)c3=O)=NC21 (stereo not given)
inactive: HCT-15 colon 32.2% | HT29 colon 83.1% | SNB-19 CNS 53.1% | U251 CNS 39.3% | PC-3 prostate 44.1% | SK-MEL-5 melanoma 47.6% | UACC-62 melanoma 34.1% | LOX IMVI melanoma 53.6% | SK-MEL-28 melanoma 62.8%
active: SNB-75 CNS 8.85%

C#CCNC(=O)[C@H](Cc1ccccc1)NC(=O)[C@]12CC[C@@H](C(=C)C)[C@@H]1[C@H]1CC[C@@H]3[C@@]4(C)CCC(=O)C(C)(C)[C@@H]4CC[C@@]3(C)[C@]1(C)CC2
inactive: HCT-15 colon 70.7% | HT29 colon 52.9% | SNB-75 CNS 99.2% | SNB-19 CNS 82.6% | U251 CNS 69.1% | PC-3 prostate 33% | SK-MEL-5 melanoma 78.2% | UACC-62 melanoma 59.5% | LOX IMVI melanoma 75.4% | SK-MEL-28 melanoma 98.1%

C=C1C(=O)O[C@H]2[C@H]1CC/C(CNC(=O)/C=C/c1cccc(OC)c1)=C\CC[C@@]1(C)O[C@@H]21
inactive: SNB-75 CNS 90.1% | SNB-19 CNS 55.5% | U251 CNS 47.3% | PC-3 prostate 36% | SK-MEL-5 melanoma 67.8%
active: HCT-15 colon -44.7% | HT29 colon -36.7% | UACC-62 melanoma -26.6% | LOX IMVI melanoma 0.442% | SK-MEL-28 melanoma -48.7%

CN1C(N2CCN(S(=O)(=O)c3ccccc3)CC2)=NS(=O)(=O)c2ccccc21
inactive: HCT-15 colon 113% | HT29 colon 104% | SNB-75 CNS 53.4% | SNB-19 CNS 104% | U251 CNS 99.7% | PC-3 prostate 98.9% | SK-MEL-5 melanoma 104% | UACC-62 melanoma 94.4% | LOX IMVI melanoma 96% | SK-MEL-28 melanoma 103%

NC(=NCCCOc1ccc(F)cc1)Nc1ccc(Cl)cc1
active: SK-MEL-5 melanoma 4.33%
inactive: HCT-15 colon 69.4% | HT29 colon 13.8% | SNB-75 CNS 80.9% | SNB-19 CNS 55.2% | U251 CNS 76.7% | PC-3 prostate 50.2% | UACC-62 melanoma 56.8% | LOX IMVI melanoma 83.9% | SK-MEL-28 melanoma 88.3%

Brc1ccc(Nc2csc(-c3ccccn3)n2)cc1
inactive: HCT-15 colon 67.4% | HT29 colon 81.4% | SNB-75 CNS 72.3% | SNB-19 CNS 96% | U251 CNS 101% | PC-3 prostate 85.3% | SK-MEL-5 melanoma 95.4% | UACC-62 melanoma 67.1% | LOX IMVI melanoma 72.1% | SK-MEL-28 melanoma 109%
